AMA1 RON2 block: disrupts binding of P. falciparum AMA1 to RON2. Potency, µM (doses to about 58.2 µM), inactives show at the highest dose activity change, negative = inhibition, usual class: inhibitors. hit rate 0.2% among 360,000. AlphaScreen AMA1-biotinylated RON2 peptide binding. AID 720542;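 further: 0% = vehicle wells and -100% = peptide control; nearly all actives have a fitted effect of over 45% in size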
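AMA1 (3D7) with his tag at 25 nM final met compounds first, then biotinylated RON2 peptide at 25 nM; detection used donor plus acceptor beads, 10 µg/mL apiece, read by AlphaScreen after 30 min at room temperature.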
HCV inhibitor: blocks hepatitis C virus | Huh7.5.1 HCVcc-Cre infection, luciferase reporter, 44 h | Potency, µM (doses to about 41.8 µM), for the others: top-dose activity change, negative = inhibition, usual class: inhibitors | hit rate 3.4% among 340,000 | AID 651820
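Reporter virus HCVcc-Cre (~0.5 moi) infects cells exposed to compound; seeding density 1,000 cells/well with 4 h settling beforehand. Luminescence, 15 sec read, taken 44 h post-infection following a 15 min RT substrate incubation.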
Pf growth 96h: P. falciparum growth inhibition at 96 hour, primary screen for plastid delayed-death inhibitors; AID 504834; hit rate 6.9% among 320,000; Potency, µM (titrated, usually from 28.7 µM), for inactives: at the highest dose activity change, negative = inhibition, hits mostly inhibitors; P. falciparum luciferase reporter growth, 96 h
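Two-generation exposure (96 h) targets delayed-death phenotype. Reporter parasites carrying integrated firefly luciferase, in red cells at 2% hematocrit and 0.05% parasitemia final, kept at 37 C, 5% CO2; luminescence loss indicates inhibition.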
Pf growth 48h: P. falciparum growth inhibition at 48 hours (one generation) | P. falciparum luciferase growth in erythrocytes, 48 h | AID 504832 | hit rate 5.9% among 310,000 | Potency, µM (series often up to 28.7 µM), for inactives: top-dose activity change, negative = inhibition, most hits filed as inhibitors
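Erythrocytes infected with P. falciparum carrying an integrated firefly luciferase reporter (2% hematocrit, 0.1% parasitemia final) were exposed to compounds in RPMI 1640 with 0.5% Albumax at 37 C, 5% CO2. Growth inhibition was scored as reduced luminescence.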
* = called active by the depositor; ? = inconclusive; . = no result shown; [ ] = dose if it differs, or a comment. The list is not random: actives were taken first. Their share in the collection is about 11%. The call rests on the fitted dose curve; in most records, active means well fitted curve in the direction sought with a large enough effect; inconclusive means small, poorly fitted or top-dose-only effect, or another doubt; inactive means no such curve, though single readings can be large; an effect the other way counts as inactive or inconclusive. Unless noted, on the % scale 0 is the no-effect control and ±100 the full control effect; potency means the concentration at half of the fitted maximal effect.

SMILES	AMA1 RON2 block	HCV inhibitor	Pf growth 96h	Pf growth 48h
CCCCn1c(O)c(N=NC(=O)c2ccncc2)c2cc(Br)ccc21	-12%	-2%	?	-16%
Cc1ccc(C(=O)CC(Nc2ccc(F)cc2)c2ccccc2)cc1 (stereo not given)	?	7%	?	81%
CN=c1scc(-c2ccc(F)cc2)n1/N=C/c1ccc(O)c(O)c1	-6%	2.2µM*	?	-52%
O=c1c(Br)c(Br)cnn1-c1ccccc1	3%	8.9µM*	-2%	-28%
Cc1cc(C(=O)CSc2nnc(Nc3ccccc3F)s2)c(C)n1CC1CCCO1 (stereo not given)	-25%	6.3µM*	0%	.
Cc1noc(C)c1-c1nnc(-c2ccc(OC(F)(F)F)cc2)o1	0%	8%	96%	51%
CCN(CC)S(=O)(=O)c1ccc(-c2nnco2)cc1	12%	8%	13µM*	-26%
CC(=O)c1c(C)[nH]c(C(=O)CN2C(=O)NC(CCc3ccccc3)C2=O)c1C (stereo not given)	-10%	-22%	?	?
Cc1cc(C)c2c(n1)nn1c(NCCCN(C)C)cc(C)nc21	8%	22µM*	?	-5%
c1csc(CNc2ncnc3sccc23)c1	3%	?	.	.
CCCC(=O)N1CCCC1(C)C(=O)Nc1cc(OC)c(OC)c(OC)c1 (stereo not given)	0%	.	.	.
C=CCn1c(SC2CCOC2=O)nc2sc(C)c(C)c2c1=O (stereo not given)	-6%	21%	13µM*	12%
O=C(COC(=O)/C=C/c1ccc([N+](=O)[O-])cc1)Nc1ccc2[nH]c(=O)[nH]c2c1	-26%	-3%	32%	10%
CCN(CC)CC(C)(C)C(=O)/C=C/c1ccc(/C=C/C(=O)C(C)(C)CN(CC)CC)cc1	15%	2.2µM*	.	.
CCCCOc1ccc(S(=O)(=O)N2CCCCCC2)cc1	40%	-8%	12µM*	-13%
CC1CC(C)CN(c2ncc3c(n2)CC(c2ccc(Cl)cc2)CC3=O)C1 (stereo not given)	0%	20%	.	18%
CCCOc1ccc(/C=N/Nc2ccccc2[N+](=O)[O-])c(O)c1	-16%	11%	14%	233%
CCOC(=O)C1CCCN(C(=O)c2cncc(Br)c2)CC1 (stereo not given)	-1%	.	.	.
Cc1ccc(N2CCN(C(=O)C3CCCN(c4ncnc5c4nc4n5CCCCC4)C3)CC2)c(C)c1 (stereo not given)	11%	12%	15µM*	?
O=[N+]([O-])c1nn(-c2ccccc2)n(O)c1=NCc1ccc2c(c1)OCO2	-5%	-16%	?	-24%
CCN=C(NCC)SC1CC(=O)N(c2ccc(F)cc2)C1=O (stereo not given)	9%	9%	73%	2%
COc1ccc(CNC(=O)CS(=O)Cc2nc(-c3ccc(C)cc3)oc2C)cc1 (stereo not given)	0%	-12%	7.4µM*	.
CCOc1ccccc1C(=O)Nc1ccccc1O	-18%	11µM*	.	?
C=CCOc1ccc(C(=O)Nc2ccc(OCC)cc2)cc1	-12%	-17%	4.1µM*	0%
CC(C)C1C(=O)N(Cc2cn(CC3CCCCC3)nn2)CCS(=O)(=O)N1Cc1ccc(-c2ccc(Cl)nc2)cc1 (stereo not given)	-4%	.	.	.
SMILES	AMA1 RON2 block	HCV inhibitor	Pf growth 96h	Pf growth 48h
COc1ccc(-c2nn(-c3ccccc3)cc2/C=N/NC(=O)c2cccc(S(=O)(=O)Nc3ccccc3Cl)c2)cc1	44%	?	2.9µM*	9.3µM*
CCCCn1c(CCC(=O)O)nc2cc(S(=O)(=O)N(CC)CC)ccc21	4%	?	?	?
CC(C)NC(=O)c1onc(CSc2ccc(Cl)cc2)c1C(=O)O	0%	31%	84%	8%
COc1ccc(N2C(=O)CSC2c2cccs2)cc1 (stereo not given)	6%	34%	-16%	-4%
CCOC(=O)c1c(NC(=O)CC(C)C)sc(C(C)=O)c1C	-8%	?	?	?
CN(C)C(CNc1ccc(S(C)(=O)=O)cc1[N+](=O)[O-])c1ccccc1 (stereo not given)	5%	8%	-17%	-16%
Cn1cccc1Cc1nnc(SCC(=O)N2CCN(c3ccccc3)CC2)n1-c1ccc(F)cc1	-5%	7%	1.5µM*	?
O=C(COc1ccc(Br)cc1)N1CCN(S(=O)(=O)/C=C/c2ccccc2)CC1	-1%	?	12µM*	?
COc1ccccc1C(CNC(=O)c1ccc(NS(=O)(=O)c2ccc(F)c(C)c2)cc1)N(C)C (stereo not given)	-15%	3%	?	?
Cc1nnc(SCc2ccc([N+](=O)[O-])cc2)o1	1%	5%	3%	44%
Cc1ccccc1NC(=O)c1cccnc1	6%	5%	25%	27%
NS(=O)(=O)c1ccc(CCNC(=O)CNC(=O)C2CCCCC2)cc1	7%	13%	12µM*	10%
Cc1ccc(C(=O)N/N=C\c2ccc[nH]2)cn1	-31%	8.9µM*	19%	.
O=C(c1cc2ccccc2oc1=O)N1CCN(CCc2ccccc2)CC1	-7%	6%	9.3µM*	7%
O=c1cc(-c2ccc(Cl)cc2)[nH]c2ccccc12	7%	-1%	2.1µM*	1.5µM*
CCOC(=O)c1c(C)[nH]c(C)c1C(=O)COC(=O)/C=C/c1ccco1	15%[11.6 µM]	-1%	-6%	?
CC(NC(=O)c1ccc2c(c1)OCO2)C(c1cccs1)N1CCOCC1 (stereo not given)	3%	6%	149%	-13%
CN1C(=O)C2ON(c3ccccc3)C(c3cccs3)C2C1=O (stereo not given)	1%	19%	9.3µM*	5%
Cc1cc(NC(=O)CSc2nc3ccccc3c(=O)n2C(C)c2ccccc2)no1 (stereo not given)	-5%	?	12µM*	.
C=C(C)COc1ccc(-c2nc(N)nc(C)c2-c2ccc(OC)cc2)c(O)c1	20%	?	?	?
Cc1cc(OC(F)F)ccc1NC(=S)NC1CCCC1	-4%	-24%	13µM*	?
COC(=O)c1cccc(CSc2nc(-c3ccccc3)c(C#N)c(=O)[nH]2)c1	-4%	14%	7%	9%
CCC(=O)NC(c1cccs1)c1cc([N+](=O)[O-])c2cccnc2c1OC (stereo not given)	.	.	2%	-7%
O=C(O)CCCC(=O)OCCCCc1cccs1	8%	-4%	5.2µM*	18%
COc1ccc(CNCc2cc(Cl)ccc2O)cc1	8%	?	13µM*	9.3µM*
Cc1ccc(Cn2c(SCC(=O)NCC3CCCO3)nc3ccsc3c2=O)cc1 (stereo not given)	-7%	8.9µM*	41%	-3%
CC1(C)CC(=O)C(C=NCCN2CCN(C3CC(=O)N(c4ccc(Cl)c(Cl)c4)C3=O)CC2)=C(O)C1 (stereo not given)	81%	4%	2%	15%
CCOC(=O)c1c(NC(=S)Nc2ccccc2)sc2c1CCN(CC)C2	10%	-29%	58%	6.6µM*
CC(=O)Nc1ccc(S(=O)(=O)N(C)c2ccc(OCC(=O)NCCc3ccccc3F)cc2)cc1	-4%	?	.	.

Compound activity from PubChem.
